Screens (PubChem BioAssay)
TSG101-PTAP inh: blocks PTAP/TSG101 interaction to inhibit HIV-1 budding; Fluorescence polarization, FITC-PTAP peptide / Tsg101 binding; Potency, µM (titrated, usually from 115 µM), inactives show top-dose activity change, negative = inhibition, hits mostly inhibitors; AID 493005; Q99816; 340,000 tested, under 10 active; active = well fitted inhibition curve with a large enough effect in the main read-out, with a control signal flat, not every such curve was filed as active; inconclusive = small, poorly fitted or top-dose-only effect, or effect the other way, or a change in a side signal; inactive = no such curve, though single readings can be large or run the other way; also: potency is read from the fitted curve at half-maximal effect; % of control where 0% means no effect
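Tsg101 binding domain (10 uM final) was mixed with compound and a FITC-labeled PTAP peptide (50 nM final) in HEPES pH 7.5 buffer with NaCl, Tween 20, EDTA and TCEP; fluorescence polarization was read after 20 min at r.t.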
uPA generation: blocks generation of uPA at the cell surface. cell surface uPA generation assay, qHTS. Potency, µM (series often up to 38.3 µM), inactives show at the highest dose activity change, negative = inhibition, most hits filed as inhibitors. 330,000 compounds, 0.31% hits; active = well fitted inhibition curve with a large enough effect; inconclusive = small, poorly fitted or top-dose-only effect; inactive = no such curve, though single readings can be large or run the other way; tested in mouse RAW 264.7 cells; also: potency is read from the fitted curve at half-maximal effect; % is scaled to controls: 0 for no effect and ±100 for the full control effect; nearly all actives have a fitted effect of over 55% in size
TSHR antagonist: antagonists of human thyroid stimulating hormone receptor. 330,000 compounds, 0.2% hits. P16473. activity change, negative = inhibition, % at 11.5 µM. TSHR-expressing cells, TSH-stimulated cAMP HTRF, 2 h; hits give low values;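 active = activity change below a set negative limit, meaning inhibition stronger than a set level, cut at about -70% in these data; inconclusive = activity change between two set negative limits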; also: % is scaled to controls: 0 for no effect and ±100 for the full control effect
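Competitive HTRF cAMP read-out (cryptate anti-cAMP antibody, cAMP-d2; 30 min, room temperature) in freshly harvested TSHR cells. Compounds added before TSH at EC80 (4nM final), followed by 2 hours' incubation at 37 deg C.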
VDR inh: vitamin D3 receptor (human) inhibition; P11473; VDR-SRC2-3 peptide fluorescence polarization, 2 h; Potency, µM, for the others: max response, negative = inhibition, usual class: inhibitors; 400,000 compounds, 0.93% hits; also: potency is read from the fitted curve at half-maximal effect; % is scaled to controls: 0 for no effect and ±100 for the full control effect
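FP read-out; VDR + SRC2-3 coactivator peptide; 23 nl compound by pintool; 2 h RT incubation; reagents held at 4 deg C, protected from light.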
PLK1 PBD block: PLK1 (human) polo-box domain binding inhibition; P53350; Plk1 PBD binding of FITC phosphopeptide, fluorescence polarization; Potency, µM, for inactives: max response, negative = inhibition, most hits filed as inhibitors; 360,000 compounds, 2.8% hits; also: potency is read from the fitted curve at half-maximal effect; series mostly up to about 57 µM; % is scaled to controls: 0 for no effect and ±100 for the full control effect; nearly all actives have a fitted effect of over 65% in size
Target sequence (P53350 whole entry, looked up, the tested form may be a part): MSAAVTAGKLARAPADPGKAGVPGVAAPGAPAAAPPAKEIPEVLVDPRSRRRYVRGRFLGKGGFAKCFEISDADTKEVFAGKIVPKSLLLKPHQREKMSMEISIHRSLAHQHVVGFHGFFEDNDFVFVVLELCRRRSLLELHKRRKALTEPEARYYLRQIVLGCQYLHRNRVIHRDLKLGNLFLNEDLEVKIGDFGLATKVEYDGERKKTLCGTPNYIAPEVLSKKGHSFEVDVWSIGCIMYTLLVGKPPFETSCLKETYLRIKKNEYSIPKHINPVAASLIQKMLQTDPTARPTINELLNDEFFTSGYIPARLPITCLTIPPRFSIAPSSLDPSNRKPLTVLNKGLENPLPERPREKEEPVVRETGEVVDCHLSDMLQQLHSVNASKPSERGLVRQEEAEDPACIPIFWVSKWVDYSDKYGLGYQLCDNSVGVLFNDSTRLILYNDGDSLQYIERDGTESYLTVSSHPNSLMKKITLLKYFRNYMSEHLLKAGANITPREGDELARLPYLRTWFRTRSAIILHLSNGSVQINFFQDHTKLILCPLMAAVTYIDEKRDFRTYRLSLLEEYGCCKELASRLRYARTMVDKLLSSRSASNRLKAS
Numbers without * were called inactive; ? = inconclusive; . = no result given; ! = a repeat was not active. Hits are enriched below; roughly 3.1% of the tested compounds scored in any of these assays. Unless noted, calls follow the shape of the dose curve; as a rule, active = well fitted curve in the direction sought with a large enough effect; inconclusive = small, poorly fitted or top-dose-only effect, or another doubt; inactive = no such curve, though single readings can be large; an effect the other way counts as inactive or inconclusive.

SMILES	TSG101-PTAP inh	uPA generation	TSHR antagonist	VDR inh	PLK1 PBD block
COc1ccc2cc(C(=O)C3CCCN(C(=O)c4cnn(C(C)C)c4)C3)ccc2c1 (stereo not drawn)	2%	6%	-9	?	24µM*
CCOC(=O)c1c(N)n(-c2ccc(N)cc2)c2nc3ccccc3nc12	-5%	8%	1	-24%	27µM*
CCC(=O)N1c2ccccc2NC2=C(C(=O)CC(c3ccco3)C2)C1c1ccco1 (stereo not drawn)	-3%	8%	12	-4%	-5%
Cc1noc(C)c1CSc1nnc(-c2ccccc2)n1N	-9%	5%	-4	?	21µM*
NCCC[C@@H](CC(=O)N[C@@H]1CCCC[C@H]1C(=O)N[C@H](CC(=O)N[C@@H](CCC(=O)O)CC(=O)O)Cc1c[nH]c2ccccc12)NC(=O)C[C@H](Cc1c[nH]c2ccccc12)NC(=O)[C@@H]1CCCC[C@H]1N	.	.	.	4%	.
NNC(=O)CCn1nnc2ccccc21	-3%	2%	2	-7%	-3%
CCOc1ccc(N(CC(=O)O)S(=O)(=O)c2cccnc2)cc1	-1%	-6%	6	-10%	-10%
CCCC(c1nnnn1Cc1cccs1)N1CCN(C2CCCC2)CC1 (stereo not drawn)	-5%	0%	9	-27%	27µM*
Cc1ccc(Nc2c(-c3ccccn3)nc3ccc(C)cn23)cc1	-2%	6.3µM*	-3	-12%	4%
Cc1cnc(NC(=O)CCc2ccccc2)s1	-1%	10µM*	-6	11%	-10%
CCS(=O)(=O)c1nc2ccccc2n1CC(=O)Nc1ccccc1C(=O)OC	.	.	.	7%	.
CCCCCN1C(C(=O)c2ccccc2)=C(NC(=O)c2ccc(OC)cc2)c2ccccc2S1(=O)=O	.	.	.	10%	.
CCOc1ccc(OCC)c(NC(=O)c2ccc(-c3ccccc3)s2)c1	.	.	.	11%	.
CCc1ccc2[nH]cc(S(=O)(=O)c3ccc(C(C)C)cc3)c(=O)c2c1	.	.	.	-11%	.
COC(=O)CC1C(=O)NCCN1C(=O)c1ccccc1 (stereo not drawn)	-7%	4%	0	3%	3%
O=C(O)c1cnc(-c2ccccc2)nc1Sc1ccc(Cl)cc1	-4%	4%	-8	-2%	21µM*
COc1ccccc1Nc1nc(C)cs1	1%	5%	0	-13%	17µM*!
CN(C)c1ccc(-c2cc(NCc3cccnc3)ncn2)cc1	.	.	.	-3%	.
Clc1ccc(OCc2nn3c(-c4ccco4)nnc3s2)cc1	-6%	1%	2	-19%	24µM*
CCc1ccc(NC(=O)CN2C(=O)c3ccccc3Sc3ccc(C(=O)N4CCCC4)cc32)cc1	.	.	.	6%	.
COc1ccc(C(=O)CSc2cc(C)[nH]c(=O)n2)cc1	-3%	-16%	9	-4%	-27%
Cc1ccc(OCC(=O)Nc2cc3nn(-c4ccccc4)nc3cc2C)cc1	.	.	.	-5%	.
CCOc1cc(C(=S)N2CCCC2)ccc1O	1%	0%	1	?	19µM*
COC(=O)C1(C)NC(c2ccccc2C)C2C(=O)N(c3ccccc3)C(=O)C21 (stereo not drawn)	-5%	-26%	-13	1%	0%
O=C(NCCS(=O)(=O)N1CCN(c2ccccc2)CC1)C1CC(=O)N(c2ccccc2)C1 (stereo not drawn)	0%	-10%	-135*	0%	-7%
SMILES	TSG101-PTAP inh	uPA generation	TSHR antagonist	VDR inh	PLK1 PBD block
COc1cc(C2c3c(-c4cc(C)ccc4O)n[nH]c3C(=O)N2CCCO)ccc1OCCC(C)C (stereo not drawn)	.	.	.	11%	.
CCCN(CCC)S(=O)(=O)c1cccc(-c2csc(C)n2)c1	0%	1%	-10	-10%	-6%
O=C(Nc1cccc(S(=O)(=O)N2CCCCCC2)c1)C1=COCCO1	-4%	4%	-9	-13%	-1%
O=C(O)/C=C/c1ccc(S(=O)(=O)Nc2ccccc2C(=O)Nc2ccc(F)cc2)cc1	-2%	-4%	-100*	-9%	-9%
COc1ccc(C=CC(=O)c2ccc(OCc3ccccc3)c(OC)c2)cc1OC	.	.	.	.	6%
COc1ccccc1NS(=O)(=O)c1cccc(NC(=O)c2ccc3ccccc3n2)c1	1%	-3%	?	4%	1%
CC(=O)Nc1cccc(NC(=S)Nc2ccc(F)c(Cl)c2)c1	-7%	-4%	-1	-4%	30µM*
Cc1nnnn1/C(=C\c1ccccc1)C(=O)OCC(=O)NC1CCCCC1	-2%	7.9µM*	10	?	-21%
CC1C/C(=C/c2ccccn2)C(=O)/C(=C/c2ccccn2)C1 (stereo not drawn)	-1%	-4%	-1	28µM*	?
CC(=O)N1CCC2(CC1)CN(Cc1ccc(C#N)cc1)C2	.	.	.	-9%	.
NC(=O)C1CCN(c2nc(-c3cccs3)cs2)CC1	0%	4%	-7	-7%	.
CCCn1cc(S(=O)(=O)c2ccc(CC)cc2)c(=O)c2cc(F)c(N(CC)CC)cc21	.	.	.	17%	.
Cc1cc(F)ccc1S(=O)(=O)Nc1ncnc2sccc12	-1%	4%	15	-10%	21µM*
